# The campaign covered roughly 360,000 compounds. About 25,000 (6.9%) were called active. Entries that show only a call come without a potency. Roughly 9% stayed inconclusive and do not appear here. Calls come from the whole dose curve; as a rule, active = well fitted inhibition curve with a large enough effect; inconclusive = small, poorly fitted or top-dose-only effect; inactive = flat fitted curve, though single readings scatter. Many of the other results were omitted from the sample, so actives are more common in it than they were.
# Target: Luciferin 4-monooxygenase (Photinus pyralis) (UniProt P08659)
# Assay: qHTS profiling assay for firefly luciferase inhibitor/activator using purifed enzyme and Km concentrations of substrates (counterscreen for miR-21 project); note: nearly all actives have a fitted effect of over 55% in size
# Conditions: purified FLuc, luminescence inhibition; series mostly up to 57.5 µM
# Procedure, shortened: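 Purified P. pyralis luciferase (10nM final) with 10uM D-luciferin and 10uM ATP (Km levels) in 50mM Tris acetate pH 7.5, 10mM Mg acetate, 0.01% Tween-20, 0.05% BSA; qHTS 6-point titration, ~60 µM downward; luminescence read.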
# Potency is the fitted concentration of half-maximal effect.
# Chain of Luciferin 4-monooxygenase (Photinus pyralis) (P08659 whole entry, looked up): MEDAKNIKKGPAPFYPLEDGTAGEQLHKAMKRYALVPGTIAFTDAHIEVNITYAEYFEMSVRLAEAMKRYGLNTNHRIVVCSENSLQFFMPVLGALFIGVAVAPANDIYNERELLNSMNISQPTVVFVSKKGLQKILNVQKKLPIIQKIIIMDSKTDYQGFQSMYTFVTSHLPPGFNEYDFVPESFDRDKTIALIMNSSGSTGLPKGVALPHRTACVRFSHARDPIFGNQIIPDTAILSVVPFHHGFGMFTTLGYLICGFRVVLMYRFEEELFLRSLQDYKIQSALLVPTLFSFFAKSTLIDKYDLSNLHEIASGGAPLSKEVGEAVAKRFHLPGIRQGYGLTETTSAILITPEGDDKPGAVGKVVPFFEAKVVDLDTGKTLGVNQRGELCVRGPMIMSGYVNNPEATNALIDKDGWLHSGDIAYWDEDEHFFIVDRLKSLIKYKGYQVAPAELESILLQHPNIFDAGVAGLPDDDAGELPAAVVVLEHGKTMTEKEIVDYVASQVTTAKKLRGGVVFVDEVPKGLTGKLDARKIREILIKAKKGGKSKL
row,Structure (SMILES),Potency
1,O=C(Nc1ccc(Br)cn1)c1ccc([N+](=O)[O-])cc1Cl,13.5 µM (active)
2,CCCCNC(=O)C1CCC(CNS(=O)(=O)c2ccc(NC(C)=O)cc2)CC1 (configuration not stated),inactive
3,CC(C)NS(=O)(=O)c1ccc(NC(=O)C2CCCCC2)cc1,inactive
4,COc1ccc(Cl)cc1NC(=O)c1cccc(N2C(=O)C3CC=CCC3C2=O)c1 (configuration not stated),inactive
5,COc1ccc2c(-c3ccccc3)cc(SCC(=O)N(C)C3CCS(=O)(=O)C3)nc2c1 (configuration not stated),inactive
6,O=C(/C=C/c1ccc(Cl)cc1Cl)NCc1ccco1,7.57 µM (active)
7,COc1ccc(OC)c(NC(=O)C2CCCN(S(=O)(=O)c3ccc4c(c3)CCCC(=O)N4)C2)c1 (configuration not stated),inactive
8,Cc1ccc(Nc2ccc3cc(S(=O)(=O)N4CCCCC4)ccc3n2)cc1F,inactive
9,COc1cc2sc(C)nc2cc1C,inactive
10,CC(=O)c1cc(-c2ccccc2)n(CC(=O)NC2CCCCC2)c1C,inactive
11,Cc1cc(/C=C2/C(=N)N3C(=NC2=O)SN=C3S(C)(=O)=O)c(C)n1-c1ccccc1,0.536 µM (active)
12,CCN(CC)S(=O)(=O)c1ccc(C(=O)N=c2sc3cccc(OC)c3n2C)cc1,inactive
13,O=C1NC(c2ccc(-c3ccccc3[N+](=O)[O-])o2)C(C(=O)c2ccc(Cl)cc2)C(O)(C(F)(F)F)N1 (configuration not stated),inactive
14,CCOc1ccccc1C(=O)NCC(c1ccc(N(C)C)cc1)N1CCCC1 (configuration not stated),inactive
15,Cc1nc(/N=C(\N)NC(=O)NC2CCCCC2)nc2ccccc12,16.9 µM (active)
16,CCC1CCC2(CC1)NC(=O)N(CC(=O)Nc1ccc(OC)cc1)C2=O (configuration not stated),inactive
17,Cc1c(NC(=O)Cc2ccccc2)cccc1-c1nc2cccnc2s1,inactive
18,Cc1nc(CNS(=O)(=O)c2ccc(Oc3ccccc3)cc2)cs1,inactive
19,Cc1ccc(SCCC(=O)Nc2cc(C)on2)cc1,inactive
20,CCCCc1nn2c(=O)cc(COC(=O)c3ccccc3NC(=O)C(C)(C)C)nc2s1,inactive
21,COC(=O)c1ccc(NCC(=O)N2CCCCCC2)cc1,inactive
22,COc1ccc(C(=O)OCC(=O)Nc2ccc3[nH]c(=O)[nH]c3c2)c(OC)c1OC,inactive
23,COc1ccc(C[C@H](C(=O)O)N2C(=O)c3ccc(C(=O)O)cc3C2=O)cc1,inactive

row,Structure (SMILES),Potency
1,CCOC(=O)C1(Cc2ccccc2C)CCCN(C(=O)CN2C(=O)CSC2=O)C1 (configuration not stated),inactive
2,O=C(CN(c1ccccc1)S(=O)(=O)c1ccc(Cl)cc1)Nc1ccccc1C(=O)N1CCCC1,inactive
3,Cn1nnc2c(N3CCN(c4ccccc4)CC3)ncnc21,inactive
4,O=C(Nc1cccc(C(=O)NC2CC2)c1)c1ccc(F)c(S(=O)(=O)N2CCOCC2)c1,inactive
5,CC(C)[C@H](NC(=O)OCc1ccccc1)C(=O)OCc1ccccc1,inactive
6,COc1ccccc1C(=O)Nn1c(-c2cccs2)nc2ccccc2c1=O,inactive
7,N=C1C(=O)OCC1c1ccccc1NC(=O)CN1CCCCC1 (configuration not stated),inactive
8,Cn1c(NC(=O)c2ccccc2)nc2ccccc21,6.75 µM (active)
9,CC(Sc1nnc(-c2cccs2)n1C1CC1)C(=O)NCC1CCCO1 (configuration not stated),inactive
10,COc1cccc(CNC(=O)CCCC(=O)Nc2cccc([N+](=O)[O-])c2)c1,inactive
11,Cc1ccc(N2CC(NC(=O)Cc3cccs3)CC2=O)cc1 (configuration not stated),inactive
12,CCCn1c(N)c(C(=O)CSc2nnc3n2CCCCC3)c(=O)[nH]c1=O,inactive
13,CCOC(=O)c1[nH]c(C)c(CCC(=O)NCc2ccccc2C)c1C,inactive
14,COc1ccccc1CNC(=O)COc1ccc(C)nc1[N+](=O)[O-],inactive
15,O=C(CSc1ncn[nH]1)Nc1nc(-c2cccc([N+](=O)[O-])c2)cs1,inactive
16,O=C(OCC(=O)N1CCCC1=O)c1cc(S(=O)(=O)N2CCOCC2)ccc1Cl,inactive
17,Cc1cccc(Oc2c([N+](=O)[O-])c(=O)n(C)c3ccccc23)c1,inactive
18,O=C(N/N=C/c1ccc(Br)o1)c1cncc(Br)c1,inactive
19,Cc1cc(C)nc(SCc2ccccc2C#N)n1,inactive
20,Cc1ccc(SCC(=O)c2cc(C)c(OC(=S)N(C)C)c(C)c2)cc1,8.49 µM (active)
21,COC(=O)c1c(NC(=O)CCCOc2ccccc2)sc2c1CCC(C)C2 (configuration not stated),inactive
22,COC(C(=O)Nc1ccc(C(C)=O)cc1)c1ccccc1 (configuration not stated),inactive
23,Cc1ccc(NC(=O)CN2CCc3ccccc3C2)cc1C,inactive

row,Structure (SMILES),Potency
1,Cc1ccccc1Nc1nnc(SCC(=O)c2cc3ccccc3o2)s1,inactive
2,O=C(c1c(Cl)cccc1Cl)N1CCN(c2cccc3[nH]ccc23)CC1,inactive
3,CC(=O)c1nn(-c2ccc(OC(F)(F)F)cc2)nc1Nc1ccccc1,0.379 µM (active)
4,CC(=N\NC(=O)c1cc(Br)ccc1O)/C(=N/O)C(=O)Nc1ccccc1,15.1 µM (active)
5,O=C(CC1SC(=Nc2ccccc2)N(Cc2ccccn2)C1=O)Nc1cccc(Cl)c1 (configuration not stated),inactive
6,COc1cc2nc(SCc3ccc(F)cc3)n3nc(CCn4c(C)nc5ccccc54)nc3c2cc1OC,inactive
7,O=S(=O)(Nc1ccc(-c2ccc(N3CCOCC3)nn2)cc1)c1cc(Cl)ccc1Cl,23.9 µM (active)
8,Cc1ccc(C(=O)OCC(=O)Nc2ccc(Cl)cn2)cc1S(=O)(=O)N1CCOCC1,inactive
9,CS(=O)(=O)N1CCc2nc(-c3ccccc3)sc2C1,9.53 µM (active)
10,Cc1ccccc1-n1c(=O)c2ccccc2n(Cc2ccc(F)cc2)c1=O,inactive
11,COc1ccccc1NC(=O)COc1ccc(C(=O)OCC(=O)N(C(C)C)C(C)C)cc1OC,inactive
12,CCN(c1ccccc1)S(=O)(=O)c1ccc(C(=O)Nc2nccs2)cc1,inactive
13,CCOC(=O)C1CCN(c2ccc(C(=O)O)cc2[N+](=O)[O-])CC1,inactive
14,O=C(CNC(=O)OCc1ccccc1)NC1CCCCNC1=O (configuration not stated),inactive
15,CCOc1cc(C2C(C(=O)Nc3ccc(OC)cc3)=C(C)Nc3nc(SC)nn32)ccc1O (configuration not stated),inactive
16,CCOC(=O)c1ccc(NC(=O)C2CCN(S(=O)(=O)c3ccc4c(c3)CCCC(=O)N4)CC2)cc1,inactive
17,CN1CCN(C(=O)CCc2ncc(C(F)(F)F)cc2Cl)CC1,inactive
18,CN1CCN(c2ccc(NC(=O)c3ccccc3)cc2)CC1,10.7 µM (active)
19,CN(C(=O)CSc1nnc(Nc2ccccc2)s1)C1CCS(=O)(=O)C1 (configuration not stated),16.9 µM (active)
20,Cc1cc(=O)[nH]c(N/N=C/c2ccc3c(c2)OCCO3)n1,10.7 µM (active)
21,CC(=O)O[C@H]1c2ccccc2-c2ccccc2[C@@H]1OC(C)=O,inactive

# Reference: PubChem BioAssay AID588342 (National Center for Advancing Translational Sciences (NCATS), 2011)
